# According to the supplement of paper PMC13380429:
# Key:
# [1] = test system: Vero E6 infected with SARS-CoV-2; assay: morphology score (similarity to uninfected cells); higher = more like uninfected cells; details: 24 h
# [2] = test system: Vero E6 infected with SARS-CoV-2; assay: SARS-CoV-2 infection rate relative to infected DMSO; higher = more infection, active = 60 or less; details: 24 h
SMILES,morphology score [1],SARS-CoV-2 infection rate [2]
O=C(CCN1CCN(C(=O)OCc2cc(Cl)cc(Cl)c2)CC1)c1ccc2[nH]c(=O)oc2c1 (10 µM),0.127,99.5% (inactive)
CC(CNC(=O)c1cccnc1)NC(=O)c1cccnc1 (stereo unspecified) [nicaraven] (10 µM),-0.02,114% (inactive)
CCC[C@H](N[C@@H](C)C(=O)N1[C@H](C(=O)O)C[C@@H]2CCCC[C@@H]21)C(=O)OCC [perindopril] (10 µM),0.104,95% (inactive)
COc1cc2c(c(OC)c1OC)-c1c(cc3c(c1OC)OCO3)C[C@H](C)[C@@](C)(O)C2 [schisandrol-B] (10 µM),-0.0659,106% (inactive)
COc1ccc(-n2c(SCCCN3C(=O)c4cccc5cccc(c45)C3=O)nnc2-c2ccncc2)cc1 (0.833333 µM),0.102,108% (inactive)
C[n+]1c2cc(N)ccc2cc2ccc(N)cc21 [acriflavinium] (0.833333 µM),0.0932,98.5% (inactive)
Cc1cc(NC(=O)C(c2ccccc2)N2CCCc3ccccc32)no1 (stereo unspecified) (10 µM),0.018,92% (inactive)
CC[C@H](NC(=O)c1c(O)c(-c2ccccc2)nc2ccccc12)c1ccccc1 [talnetant] (10 µM),-0.0287,117% (inactive)
Cc1nc(C)c(-c2ccc(C3CCC(CC(=O)O)CC3)cc2)nc1C(N)=O (stereo unspecified) (10 µM),0.134,89.5% (inactive)
Cc1c(NC(=O)c2cc3c(s2)CCCC3)cccc1-c1cn(C)c(=O)c(Nc2ccc(C3C(=O)N(C)CCN3C)cc2)n1 (stereo in doubt) (10 µM),0.45,69% (inactive)
C[N+]1(CCCCC[N+]2(C)CCCC2)CCCC1 [pentolinium] (10 µM),-0.0223,102% (inactive)
CC(C)N1Cc2cc(S(C)(=O)=O)ccc2N(CCN2CC=C(c3c[nH]c4cc(F)ccc34)CC2)S1(=O)=O (10 µM),0.178,97.5% (inactive)
N=C(N)NC(=O)c1cnn(-c2cccc3ncccc23)c1C1CC1 [zoniporide] (10 µM),0.127,115% (inactive)
C[C@]12CCC(=O)C=C1CC[C@@H]1[C@@H]2[C@@H](O)C[C@@]2(C)[C@H]1CC[C@]2(O)C(=O)CO [hydrocortisone] (10 µM),-0.144,122% (inactive)
CC(C)[C@@H](CN1CC[C@@](C)(c2cccc(O)c2)[C@@H](C)C1)NC(=O)[C@H]1Cc2ccc(O)cc2CN1 (10 µM),-0.0336,99.5% (inactive)
O=C(O)c1nc(=O)[nH]c(=O)[nH]1 [oxonic-acid] (10 µM),-0.0587,115% (inactive)
NC(=O)c1ccc(-c2nc(-c3ccccn3)c(-c3ccc4c(c3)OCO4)[nH]2)cc1 (10 µM),-0.124,109% (inactive)
CCOC(=O)c1ccc(NC2CCCCC2)c(N)c1 [ferrostatin-1] (10 µM),0.117,94% (inactive)
COc1cc(Nc2c(C#N)cnc3cc(OCCCN4CCN(C)CC4)c(OC)cc23)c(Cl)cc1Cl [bosutinib] (10 µM),0.00987,96.5% (inactive)
O=C(O)c1ccc(S(=O)(=O)N(Cl)Cl)cc1 [halazone] (10 µM),0.13,95% (inactive)
N[C@@H](CSS(=O)(=O)O)C(=O)O [S-sulfo-L-cysteine] (10 µM),0.254,90% (inactive)
Cc1ccc(C(=O)N(CCCN)[C@@H](c2oc3cc(Cl)ccc3c(=O)c2Cc2ccccc2)C(C)C)cc1 (0.833333 µM),-0.422,115% (inactive)
CC(NCCc1ccc(O)cc1)C(O)c1ccc(O)cc1 (stereo unspecified) [ritodrine] (10 µM),0.154,96% (inactive)
CN1CCN(c2ccc(-c3cccc(CN4CCOCC4)c3)cc2NC(=O)c2c[nH]c(=O)cc2C(F)(F)F)CC1 (10 µM),0.0309,115% (inactive)
CNC(=O)c1ccc(N2C(=S)N(c3cnc(C#N)c(C(F)(F)F)c3)C(=O)C23CCC3)cc1F [apalutamide] (10 µM),0.0169,109% (inactive)
COc1ccc(C(C)=O)c(O)c1 [paeonol] (10 µM),0.0505,100% (inactive)
COc1ccc(CCC(=O)Nc2nc3ccc(Cl)cc3s2)cc1OC (10 µM),0.197,100% (inactive)
Cc1nc2c(-c3cnc(N)nc3)nc(N3CCOCC3)nc2n1C(C)C (10 µM),-0.0616,108% (inactive)
